For 21 compounds, cytotoxicity call results are on record in the antibiotic and cytotoxicity screens of Wong et al. (2023).

The whole screen tested about 39,000 compounds, of which about 1,500 (3.8%) were called active. The list comes from a sample in which actives are over-represented; it also holds similar structures and randomly drawn compounds.

This assay relates to HSkMC (human skeletal muscle cells). As to the kind of experiment: cytotoxicity call (relative viability < 0.9). The settings on record: 10 µM.
In the case of `C[C@@H]1CN([C@@H](C)CO)C(=O)Cc2cc(NC(=O)Cc3ccccc3)ccc2O[C@@H]1CN(C)Cc1ccc(C(F)(F)F)cc1`, the cytotoxicity call was “active”.

In the case of `C[C@H]1CN([C@@H](C)CO)C(=O)c2c(c3ccccc3n2C)-c2ccccc2CO[C@@H]1CN(C)Cc1ccccc1`, the cytotoxicity call is “inactive”.

Regarding `COc1ccc(NC(=O)Nc2ccc3c(c2)C(=O)N([C@H](C)CO)C[C@@H](C)[C@H](CN(C)C(=O)Nc2c(C)noc2C)OCCCC[C@@H](C)O3)cc1`, the cytotoxicity call was “inactive”. As to `C[C@@H]1CN([C@@H](C)CO)C(=O)c2cc(NC(=O)Cc3cn(C)c4ccccc34)ccc2O[C@@H]1CN(C)Cc1ccc(C(F)(F)F)cc1`, the cytotoxicity call is “inactive”.

Turning to `Cc1ccc2sc(C(=O)O)cc2c1`, the cytotoxicity call is “inactive”. For the compound `C[C@H](CO)N1C[C@H](C)[C@H](CN(C)S(=O)(=O)c2cn(C)cn2)Oc2ccc(NS(=O)(=O)c3ccccc3)cc2CC1=O`, the cytotoxicity call is “inactive”. With `C[C@@H]1CN([C@@H](C)CO)C(=O)c2cc(NS(=O)(=O)c3ccc(Cl)cc3)ccc2O[C@@H](C)CCCCO[C@H]1CN(C)C(=O)Cc1ccccc1` the entry was “inactive”; with `Cc1ccc(S(=O)(=O)N(C)C[C@H]2OCCCC[C@H](C)Oc3ccc(NC(=O)Nc4ccc(C(F)(F)F)cc4)cc3C(=O)N([C@H](C)CO)C[C@H]2C)cc1`, “inactive”. For `C[C@H](CO)N1C[C@H](C)[C@@H](CN(C)Cc2ccc(C(F)(F)F)cc2)OCCCC[C@H](C)Oc2ccc(NS(=O)(=O)c3ccc(Cl)cc3)cc2C1=O`, the cytotoxicity call was “active”. As to `C[C@@H]1CN([C@H](C)CO)S(=O)(=O)c2ccc(C#Cc3ccccc3)cc2O[C@@H]1CN(C)S(C)(=O)=O`, the cytotoxicity call is “inactive”. For the compound `Cc1ccc(S(=O)(=O)Nc2ccc3c(c2)C(=O)N([C@H](C)CO)C[C@@H](C)[C@H](CN(C)C(=O)Nc2cccc4ccccc24)OCCCC[C@H](C)O3)cc1`, the cytotoxicity call is “inactive”.

Regarding `Cc1cccnc1[C@@H](NC(=O)C1CCN(CCOc2ccc(Cl)cc2Cl)CC1)c1ccc(F)cc1`, the cytotoxicity call is “inactive”. With `CN1C[C@@H](O)COC[C@H]2O[C@H](CC(=O)N3CCN(c4ccccc4)CC3)CC[C@@H]21`, the cytotoxicity call was “inactive”. On to `CN1C(=O)c2cc(NC(=O)Cc3cccs3)ccc2OC[C@H]2O[C@H](CC(=O)NCCCN3CCOCC3)CC[C@@H]21`, for which the cytotoxicity call was “inactive”. Regarding `COc1ccc(S(=O)(=O)Nc2ccc3c(c2)C(=O)N([C@H](C)CO)C[C@@H](C)[C@@H](CN(C)Cc2ccc(Cl)c(Cl)c2)OCCCC[C@H](C)O3)cc1`, the cytotoxicity call is “active”. For the compound `COC1=C2C[C@@H](C)C[C@H](OC)[C@H](O)[C@@H](C)/C=C(\C)[C@H](OC(N)=O)[C@@H](OC)/C=C\C=C(/C)C(=O)NC(=CC1=O)C2=O`, the cytotoxicity call was “inactive”. `CC1CCC2(OC1)OC1CC3C4CCC5CC(O)CCC5(C)C4CC(=O)C3(C)C1C2C` (stereo unspecified): the cytotoxicity call was “inactive”. As for `C[C@@H]1CN([C@@H](C)CO)C(=O)c2c(c3ccccc3n2C)-c2ccccc2CO[C@@H]1CN(C)Cc1ccc(-c2ccccc2)cc1`, the cytotoxicity call was “active”. `C[C@@H]1CN([C@@H](C)CO)C(=O)Cc2cc(NC(=O)Nc3cccc4ccccc34)ccc2O[C@H]1CN(C)CC1CCCCC1`: the cytotoxicity call is “inactive”.

For the compound `CCCN1C[C@H](C(=O)O)CCC1=O`, the cytotoxicity call was “inactive”. Take `C=CCC[C@@H](Cc1ccc(F)cc1)C(=O)OC[C@H](Cc1c[nH]c2ccccc12)NC(=O)[C@@H](CC=C)CC(=O)N[C@@H](CO)Cc1ccccc1`: the cytotoxicity call is “inactive”.
